# Test results published in PubChem BioAssay (NCI).
# The panel holds about 79,000 compounds, 15% with a hit somewhere; the sample as a whole holds those more often. Unmarked numbers belong to inactive results. The source made the active and inactive calls. No stated cut-off is given here; in the data, active means growth inhibition above about 70%; inactive means the rest.
# Assays:
# [1] = NCI Yeast Anticancer Drug Screen. Data for the rad52 strain (AID 147);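 further: 0% = growth of vehicle-treated control cultures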; details: S. cerevisiae rad52 mutant growth inhibition, active compounds read high
# In short: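 DNA repair-defective yeast; compound exposure; growth scored against vehicle controls.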
# [2] = NCI Yeast Anticancer Drug Screen. Data for the rad50EPP+ strain (AID 151);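 further: 0% = growth of vehicle-treated control cultures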; details: S. cerevisiae rad50 mutant strain, active compounds read high
# In short: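 rad50EPP+ yeast treated with test compounds. Readout: growth vs vehicle control.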
# [3] = NCI Yeast Anticancer Drug Screen. Data for the mgt1 strain (AID 153); details: S. cerevisiae mgt1 mutant growth inhibition, active compounds read high
# In short: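 Growth inhibition relative to vehicle controls was scored for the mgt1 yeast strain after compound exposure.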
# [4] = NCI Yeast Anticancer Drug Screen. Data for the rad50 strain (AID 155);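 further: 0% = growth of vehicle-only cultures of the same strain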; details: S. cerevisiae rad50 strain growth inhibition, active compounds read high
# In short: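 Yeast carrying a defined DNA repair defect were exposed to test compounds, and growth was compared with vehicle-treated controls to give percent inhibition.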
# [5] = NCI Yeast Anticancer Drug Screen. Data for the mec2-1 strain (AID 157); details: S. cerevisiae mec2-1 strain, active compounds read high
# In short: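 Growth inhibition is read against vehicle-treated controls after compound exposure of the mec2-1 yeast strain, which is defective in DNA damage repair or cell cycle control.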
# [6] = NCI Yeast Anticancer Drug Screen. Data for the rad14 strain (AID 159);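 further: 0% = growth of vehicle-treated control cultures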; details: S. cerevisiae rad14 strain growth inhibition, active compounds read high
# In short: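 Yeast cells carrying a defined DNA-repair defect were exposed to compounds, and growth inhibition was calculated relative to vehicle-treated control cultures.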
# [7] = NCI Yeast Anticancer Drug Screen. Data for the sgs1 mgt1 strain (AID 161);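 further: 0% = growth of cultures given vehicle only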; details: S. cerevisiae sgs1 mgt1 strain, active compounds read high
# In short: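 Growth of a repair-deficient yeast mutant was monitored after compound treatment and expressed as inhibition relative to vehicle-treated cultures.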
# [8] = NCI Yeast Anticancer Drug Screen. Data for the CLN2oe strain (AID 163);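 further: 0% = growth of vehicle-only control cultures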; details: S. cerevisiae CLN2oe strain, active compounds read high
# In short: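 Compound-treated yeast; growth vs vehicle ctrl = % inhibition. Genetically altered strain (cell-cycle control).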
# [9] = NCI Yeast Anticancer Drug Screen. Data for the cln2 rad14 strain (AID 165);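 further: 0% = growth equal to vehicle treated cultures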; details: S. cerevisiae cln2 rad14 strain, active compounds read high
# In short: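 Growth inhibition, relative to vehicle-treated controls, is the read-out. The test organism is a yeast strain with defined genetic alterations, cln2 rad14.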
# [10] = NCI Yeast Anticancer Drug Screen. Data for the bub3 strain (AID 167); details: S. cerevisiae bub3 mutant strain, active compounds read high
# In short: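 Compounds were applied to a genetically altered yeast strain carrying a cell-cycle control defect. Growth inhibition was scored against vehicle-treated controls.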
# [11] = NCI Yeast Anticancer Drug Screen. Data for the wt2 strain (AID 169);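 further: 0% = growth of vehicle-treated yeast cultures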; details: S. cerevisiae wt2 strain growth inhibition, active compounds read high
# In short: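 Compound exposure of yeast; growth compared with vehicle controls; inhibition reported.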
# [12] = NCI Yeast Anticancer Drug Screen. Data for the mlh1 strain (AID 171);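 further: 0% = growth of vehicle-treated control cultures of the same strain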; details: S. cerevisiae mlh1 strain growth inhibition, active compounds read high
# In short: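 Compounds are applied to a genetically altered yeast strain, and its growth is compared with that of vehicle-treated cultures to give percent inhibition.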
# [13] = NCI Yeast Anticancer Drug Screen. Data for the sgs1 strain (AID 173);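 further: 0% = growth of vehicle-only control cultures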; details: S. cerevisiae sgs1 mutant, active compounds read high
# In short: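 Compounds applied to genetically altered yeast; growth compared with vehicle-treated cultures to give % inhibition.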
# [14] = NCI Yeast Anticancer Drug Screen. Data for the mlh1 rad18 strain (AID 175); details: S. cerevisiae mlh1 rad18 strain growth inhibition, active compounds read high
# In short: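 Cells of a genetically altered yeast strain, deficient in DNA damage repair, were treated with compound. Their growth was then compared with that of vehicle-treated cultures to give inhibition.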
# [15] = NCI Yeast Anticancer Drug Screen. Data for the rad18 strain (AID 177); details: S. cerevisiae rad18 mutant growth inhibition, active compounds read high
# In short: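 Compounds are applied to a repair-deficient yeast strain, and growth is compared with that of vehicle-treated cultures to give percent inhibition.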
# [16] = at 5.0 µM (retest, dose inferred, filed as 0.5)
# [17] = at 50.0 µM (retest, dose inferred, filed as 5.0)
structure (smiles),measurement,setting,value
CNc1ccc(Cc2c[nH]c3ccccc23)cc1,growth inhibition,[1]; at 1.2 µM,-20%
same,growth inhibition,[1]; at 3.7 µM,-35%
same,growth inhibition,[1]; at 11.0 µM,-27%
same,growth inhibition,[1]; at 33.0 µM,4%
same,growth inhibition,[1]; at 100.0 µM,22%
same,growth inhibition,[2]; at 1.2 µM,-36%
same,growth inhibition,[2]; at 3.7 µM,-48%
same,growth inhibition,[2]; at 11.0 µM,-23%
same,growth inhibition,[2]; at 33.0 µM,26%
same,growth inhibition,[2]; at 100.0 µM,39%
same,growth inhibition,[3]; at 1.2 µM,-32%
same,growth inhibition,[3]; at 3.7 µM,-28%
same,growth inhibition,[3]; at 11.0 µM,-32%
same,growth inhibition,[3]; at 33.0 µM,1%
same,growth inhibition,[3]; at 100.0 µM,25%
same,growth inhibition,[4]; at 1.2 µM,-40%
same,growth inhibition,[4]; at 3.7 µM,-48%
same,growth inhibition,[4]; [16],42%
same,growth inhibition,[4]; at 11.0 µM,-41%
same,growth inhibition,[4]; at 33.0 µM,14%
same,growth inhibition,[4]; [17],76% (active)
same,growth inhibition,[4]; at 50.0 µM,89% (active)
same,growth inhibition,[4]; at 100.0 µM,26%
same,growth inhibition,[5]; at 1.2 µM,-28%
same,growth inhibition,[5]; at 3.7 µM,-15%
same,growth inhibition,[5]; [16],56%
same,growth inhibition,[5]; at 11.0 µM,-23%
same,growth inhibition,[5]; at 33.0 µM,-5%
same,growth inhibition,[5]; [17],86% (active)
same,growth inhibition,[5]; at 50.0 µM,67.9%
same,growth inhibition,[5]; at 100.0 µM,8%
same,growth inhibition,[6]; at 1.2 µM,-21%
same,growth inhibition,[6]; at 3.7 µM,-19%
same,growth inhibition,[6]; at 11.0 µM,-18%
same,growth inhibition,[6]; at 33.0 µM,-5%
same,growth inhibition,[6]; at 100.0 µM,-3%
same,growth inhibition,[7]; [16],-13%
same,growth inhibition,[7]; [17],64%
same,growth inhibition,[8]; at 1.2 µM,-8%
same,growth inhibition,[8]; at 3.7 µM,-30%
same,growth inhibition,[8]; at 11.0 µM,-35%
same,growth inhibition,[8]; at 33.0 µM,-19%
same,growth inhibition,[8]; at 100.0 µM,-5%
same,growth inhibition,[9]; [16],27%
same,growth inhibition,[9]; [17],70% (active)
same,growth inhibition,[10]; at 1.2 µM,-8%
same,growth inhibition,[10]; at 3.7 µM,-1%
same,growth inhibition,[10]; [16],15%
same,growth inhibition,[10]; at 11.0 µM,10%
same,growth inhibition,[10]; at 33.0 µM,7%
same,growth inhibition,[10]; [17],89% (active)
same,growth inhibition,[10]; at 100.0 µM,30%
same,growth inhibition,[11]; at 1.2 µM,-17%
same,growth inhibition,[11]; at 3.7 µM,-24%
same,growth inhibition,[11]; at 11.0 µM,-29%
same,growth inhibition,[11]; at 33.0 µM,-5%
same,growth inhibition,[11]; at 100.0 µM,13%
same,growth inhibition,[12]; at 1.2 µM,-35%
same,growth inhibition,[12]; at 3.7 µM,-41%
same,growth inhibition,[12]; at 11.0 µM,-25%
same,growth inhibition,[12]; at 33.0 µM,15%
same,growth inhibition,[12]; at 100.0 µM,27%
same,growth inhibition,[13]; at 1.2 µM,-30%
same,growth inhibition,[13]; at 3.7 µM,-30%
same,growth inhibition,[13]; at 11.0 µM,-31%
same,growth inhibition,[13]; at 33.0 µM,11%
same,growth inhibition,[13]; at 100.0 µM,28%
same,growth inhibition,[14]; [16],35%
same,growth inhibition,[14]; [17],79% (active)
same,growth inhibition,[14]; at 50.0 µM,84.8% (active)
same,growth inhibition,[15]; at 1.2 µM,-54%
same,growth inhibition,[15]; at 3.7 µM,-64%
same,growth inhibition,[15]; at 11.0 µM,-51%
same,growth inhibition,[15]; at 33.0 µM,-8%
same,growth inhibition,[15]; at 100.0 µM,20%
